Results filed as inconclusive are left out. The source made the active and inactive calls. Rule for the calls: active = hit-call score of the fitted dose curve at least 0.9, where 1 is the maximum; inconclusive = response in the unintended direction; inactive = score below 0.9.

Chain of human MAP Kinase-Activated Protein Kinase 5 (MAPKAPK5), MAPKAPK5 (gene 8550) (Q8IW41 whole entry, looked up): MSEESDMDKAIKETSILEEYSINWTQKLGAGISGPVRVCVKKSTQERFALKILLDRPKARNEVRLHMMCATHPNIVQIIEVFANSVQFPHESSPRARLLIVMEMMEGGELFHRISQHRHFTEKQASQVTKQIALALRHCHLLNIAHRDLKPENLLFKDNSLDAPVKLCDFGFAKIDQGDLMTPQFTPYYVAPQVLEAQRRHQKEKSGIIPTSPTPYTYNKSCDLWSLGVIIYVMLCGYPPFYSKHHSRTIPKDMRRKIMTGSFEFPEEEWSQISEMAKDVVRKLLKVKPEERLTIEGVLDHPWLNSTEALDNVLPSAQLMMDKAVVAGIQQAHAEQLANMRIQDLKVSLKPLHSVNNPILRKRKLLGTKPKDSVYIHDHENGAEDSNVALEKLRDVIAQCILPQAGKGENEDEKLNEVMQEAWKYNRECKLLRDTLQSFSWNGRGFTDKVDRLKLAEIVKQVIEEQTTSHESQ

This assay addresses human MAP Kinase-Activated Protein Kinase 5 (MAPKAPK5), MAPKAPK5 (gene 8550) (UniProt Q8IW41). The assay is described as follows: NVS_ENZ_hMAPKAPK5: NovaScreen (NVS) Enzymatic Assay for human MAP Kinase-Activated Protein Kinase 5 (MAPKAPK5). The procedure: NVS_ENZ_hMAPKAPK5 is a biochemical, single-readout assay that uses extracted gene-proteins in a cell-free assay. Measurements were taken 1 hour after chemical dosing in a 384-well plate.NVS_ENZ_hMAPKAPK5 is one of one assay component(s) measured or calculated from the NVS_ENZ_hMAPKAPK5 assay. It is designed to make measurements of enzyme activity, a form of enzyme reporter, as detected with fluorescence intensity signals by Fluorescence and electrophoretic mobility shift technology.Data from the assay component NVS_ENZ_hMAPKAPK5 was analyzed into 1 assay endpoint. This assay endpoint, NVS_ENZ_hMAPKAPK5, was analyzed in the positive analysis fitting direction relative to DMSO as the negative control and baseline of activity. Using a type of enzyme reporter, loss-of-signal activity can be used to understand changes in the enzymatic activity as they relate to the gene MAPKAPK5. Furthermore, this assay endpoint can be referred to as a primary readout, because this assay […]. To generalize the intended target to other relatable targets, this assay endpoint is annotated to the kinase intended target family, where the subfamily is serine/threonine kinase.
Binding assays used specific radioligands (tritiated, iodinated) with non-radioactive competitive displacement ligands in agonist or antagonist protocols (as indicated) and various reference compounds and inhibitors to titrate specific binding to receptors and transporters. Most enzyme assays (CYPs, kinases, phosphatases, proteases, HDACs) used recombinant protein and specific substrates (fluorescence mostly, some colorimetric and radioactive) and inhibitors, followed by a biochemical separation of substrate and product. All assays for the biochemical HTS were initially run in duplicate at a single concentration (10 uM for CYP450 assays and 25 uM for all others). Assay-chemical combinations meeting a pre-defined threshold (e.g., 30% inhibition and other criteria defined below) were then run in singleton concentration-response format with maximum concentration of 20 uM for CYPs and 50 uM for all others. Each assay was run with positive and negative controls, and concurrent controls on every plate. The follow-up (secondary) screen tested active chemical-pairs in concentration series, as well as a few additional assays not tested in the primary screen, some selected negative inactives, and several cases re-run in the concentration series for confirmatory purposes.
Regarding `C=C(C)CN(CC)c1c([N+](=O)[O-])cc(C(F)(F)F)cc1[N+](=O)[O-]`, the compound was called inactive.

With `CNC(=S)S`, the compound was called inactive.

As for `N#Cc1c(Cl)c(Cl)c(Cl)c(C#N)c1Cl`, the result was inactive.

On to `S=C1NCCN1`, for which the outcome was inactive.

As for `CN(C)[C@@H]1C(=O)C(C(N)=O)=C(O)[C@@]2(O)C(=O)C3=C(O)c4c(O)cccc4[C@@](C)(O)[C@H]3[C@H](O)[C@@H]12`, the concentration at half-maximal activity (AC50) is 24.2 µM (active).

Consider `O=C(O)C(F)(F)C(F)(F)C(F)(F)C(F)(F)C(F)(F)C(F)(F)C(F)(F)F`, for which the compound was called inactive.

Take `CCCC(=NOCC)C1=C(O)CC(CC(C)SCC)CC1=O` (stereo not drawn): the call was inactive.

Consider `O=S(=O)(O)C(F)(F)C(F)(F)C(F)(F)C(F)(F)C(F)(F)C(F)(F)C(F)(F)C(F)(F)F`, for which the AC50 is 44.1 µM (active).

One may read the AC50 as the midpoint of the concentration-response curve, whichever way the signal moves.

The values are drawn from PubChem BioAssay AID2283176 (EPA ToxCast).
